{"source": "PubChem BioAssay (EPA / NIEHS)", "note": "Results filed as inconclusive are left out. Some compounds were tested as several samples or in several runs, with calls that do not always agree. The source made the active and inactive calls. How the source made its calls: active means hit-call score of the fitted dose curve at least 0.9, where 1 is the maximum; inconclusive means response in the unintended direction; inactive means score below 0.9."}
{"molecular_target": "Hepatocyte nuclear factor 4-alpha (Homo sapiens) (UniProt P41235)", "sequence (P41235 whole entry, looked up)": "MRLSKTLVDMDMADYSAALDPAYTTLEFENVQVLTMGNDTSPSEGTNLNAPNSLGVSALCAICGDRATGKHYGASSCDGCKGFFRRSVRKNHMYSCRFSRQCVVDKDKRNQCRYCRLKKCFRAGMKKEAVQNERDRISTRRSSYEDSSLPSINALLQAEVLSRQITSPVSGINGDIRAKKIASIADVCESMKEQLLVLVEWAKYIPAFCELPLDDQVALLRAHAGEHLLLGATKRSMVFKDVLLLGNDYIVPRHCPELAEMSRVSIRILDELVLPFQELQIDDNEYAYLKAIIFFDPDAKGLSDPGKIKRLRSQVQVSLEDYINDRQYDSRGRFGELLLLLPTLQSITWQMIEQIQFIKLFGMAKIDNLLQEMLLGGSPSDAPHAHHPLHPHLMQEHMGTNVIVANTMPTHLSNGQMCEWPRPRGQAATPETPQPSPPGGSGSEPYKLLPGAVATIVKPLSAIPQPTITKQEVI", "experiment": "ATG_HNF4a_TRANS: Attagene TRANS-FACTORIAL HepG2 Assay for human Hepatocyte Nuclear Factor 4 alpha (HNF4a) (AID 2282982)", "details": "HepG2 HNF4a transactivation reporter, mRNA readout", "experimental": "ATG_TRANS is a cell-based, multiplexed-readout assay that uses HepG2, a human liver cell line, with measurements taken at 24 hours after chemical dosing in a 24-well plate.ATG_HNF4a_TRANS is one of 30 assay component(s) measured or calculated from the ATG_TRANS assay. It is designed to make measurements of mRNA induction, a form of inducible reporter, as detected with fluorescence intensity signals by Reverse transcription polymerase chain reaction (RT-PCR) and Capillary electrophoresis technology.Data from the assay component ATG_HNF4a_TRANS was analyzed into 1 assay endpoint. This assay endpoint, ATG_HNF4a_TRANS, was analyzed in the positive analysis fitting direction relative to DMSO as the negative control and baseline of activity. Using a type of inducible reporter, measures of mRNA for gain-of-signal activity can be used to understand the reporter gene at the transcription factor-level as they relate to the gene HNF4A. Furthermore, this assay endpoint can be referred to as a primary readout, because this assay has produced multiple assay endpoints where this one serves a reporter gene function. To generalize the intended target to other relatable targets, this assay endpoint is annotated to the nuclear receptor intended target family, where the subfamily is orphan.\nHuman liver HepG2 cells are transiently transfected with multiple reporter transcription units (MRTUs) in 6-well plates using FuGene 6 reagent (Roche; 3 ml FuGene/1 mg DNA). The MRTU constructs are regulated by a cis-regulating element (promoter). […] A major difference between the CIS and TRANS system is that in CIS activities of endogenous TFs are measured, whereas the TRANS assay evaluates changes in activities of exogenous, chimeric NR-Gal4 proteins. […] At the end of 24 hour incubation, total RNA was isolated using TriZol reagent (Invitrogen). The isolated RNA is then reverse-transcribed using oligo(dT) primer and Mo-MLV reverse transcriptase (Invitrogen) with DNAse I (Ambion) treatment for 30 min. The one-tenth of the produced cDNA was amplified by PCR using Taq DNA polymerase (Invitrogen) and two reporter sequence-specific primers. The PCR products were fluorescently labeled by primer extension with 6-arboxyfluorescein (6-FAM) 5'-labeled reporter sequence-specific primer (2 min at 95 C, 20 s at 68 C and 10 min at 72 C) and these products were digested with 5U of HpaI (New England Biolabs) for 2h at 37 C. The fragments were purified using Qiaquick PCR columns (Qiagen), analyzed on an ABI 3130xL genetic analyzer (Applied Biosystems) with peak positions identified by using a set of X-rhodamine (ROX)-labeled MapMarker1000 molecular weight standards (BioVentures). The raw capillary electrophoresis data was processed using Attagraph software (Attagene)."}
{"molecule": "CC(C)Oc1cc(-n2nc(C(C)(C)C)oc2=O)c(Cl)cc1Cl", "outcome": "inactive"}
{"molecule": "COc1cnc(OC)n2nc(NS(=O)(=O)c3c(OCC(F)F)cccc3C(F)(F)F)nc12", "outcome": "inactive"}
{"molecule": "CCCCNC(=O)OCC#CI", "AC50": "64.2 µM (active)"}
{"molecule": "CON(C)C(=O)Nc1ccc(Cl)c(Cl)c1", "outcome": "inactive"}
{"molecule": "CCCN(CCC)c1c([N+](=O)[O-])cc(S(N)(=O)=O)cc1[N+](=O)[O-]", "outcome": "inactive"}
{"molecule": "CCc1nn(C)c(C(=O)NCc2ccc(C(C)(C)C)cc2)c1Cl", "outcome": "inactive"}
{"molecule": "CCCCOC(=O)c1ccccc1C(=O)OCCCC", "outcome": "inactive"}
{"molecule": "Cc1c(F)c(F)c(COC(=O)C2C(/C=C(\\Cl)C(F)(F)F)C2(C)C)c(F)c1F", "note": "(stereo not given)", "outcome": "inactive"}
{"molecule": "CC(Oc1ccc(Cl)cc1Cl)C(=O)O", "note": "(stereo not given)", "outcome": "inactive"}
{"molecule": "CNC(=O)ON=CC(C)(C)SC", "outcome": "inactive"}
{"molecule": "C=CCC1=C(C)[C@@H](OC(=O)[C@@H]2[C@@H](C=C(C)C)C2(C)C)CC1=O", "outcome": "inactive"}
{"molecule": "COC(=O)N(OC)c1ccccc1COc1ccn(-c2ccc(Cl)cc2)n1", "outcome": "inactive"}
{"molecule": "N#Cc1nn(-c2c(Cl)cc(C(F)(F)F)cc2Cl)c(N)c1S(=O)C(F)(F)F", "note": "(stereo not given)", "outcome": "inactive"}
{"molecule": "CCCCNC(=O)n1c(NC(=O)OC)nc2ccccc21", "outcome": "inactive"}
{"molecule": "COc1nc(NC(C)C)nc(NC(C)C)n1", "outcome": "inactive"}
{"molecule": "Cc1cc(Cl)ccc1OCC(=O)O", "outcome": "inactive"}
{"molecule": "CCCC1COC(Cn2cncn2)(c2ccc(Cl)cc2Cl)O1", "note": "(stereo not given)", "outcome": "inactive"}
{"molecule": "C=CC1(C)OC(=O)N(c2cc(Cl)cc(Cl)c2)C1=O", "note": "(stereo not given)", "outcome": "inactive"}
{"molecule": "N#Cc1cc(Br)c(O)c(Br)c1", "outcome": "inactive"}
{"molecule": "C=CCC1=C(C)C(OC(=O)C2C(C=C(C)C)C2(C)C)CC1=O", "note": "(stereo not given)", "outcome": "inactive", "AC50": "179 µM (active)"}
{"molecule": "C#CCOS(=O)OC1CCCCC1Oc1ccc(C(C)(C)C)cc1", "note": "(stereo not given)", "outcome": "inactive"}
{"molecule": "COP(N)(=O)SC", "note": "(stereo not given)", "outcome": "inactive"}
{"molecule": "COC(=O)C=C(C)OP(=O)(OC)OC", "outcome": "inactive"}
{"molecule": "CC(C)(C)c1ccc(CSc2cnn(C(C)(C)C)c(=O)c2Cl)cc1", "outcome": "inactive"}
{"molecule": "Oc1ccccc1-c1ccccc1", "outcome": "inactive"}
{"molecule": "CCCCC(CC)COC(=O)c1ccccc1C(=O)OCC(CC)CCCC", "note": "(stereo not given)", "outcome": "inactive"}
{"molecule": "OC(c1ccc(Cl)cc1)(c1cncnc1)c1ccccc1Cl", "note": "(stereo not given)", "outcome": "inactive"}
{"molecule": "CC(C)C1(C)N=C(c2nc3ccccc3cc2C(=O)O)NC1=O", "note": "(stereo not given)", "outcome": "inactive"}
{"molecule": "COc1nc(C)nc(NC(=O)NS(=O)(=O)c2ccccc2Cl)n1", "outcome": "inactive"}
{"molecule": "COC(=O)C(C)Oc1ccc(Oc2ccc(Cl)cc2Cl)cc1", "note": "(stereo not given)", "outcome": "inactive"}
{"molecule": "O=C(Nc1ccccc1)Nc1ccnc(Cl)c1", "outcome": "inactive"}
{"molecule": "COc1ccc(C(c2ccc(OC)cc2)C(Cl)(Cl)Cl)cc1", "outcome": "inactive"}
{"molecule": "O=C(O)COc1nc(Cl)c(Cl)cc1Cl", "outcome": "inactive"}
{"molecule": "CNC(=S)S", "outcome": "inactive"}
{"molecule": "Fc1ccc(Oc2ccnc3cc(Cl)cc(Cl)c23)cc1", "outcome": "inactive"}
{"molecule": "CCOC(=O)CC(SP(=S)(OC)OC)C(=O)OCC", "note": "(stereo not given)", "outcome": "inactive"}
{"molecule": "COc1nc(C)nc(NC(=O)NS(=O)(=O)c2ccccc2CCC(F)(F)F)n1", "outcome": "inactive"}
{"molecule": "N#CC(CCc1ccc(Cl)cc1)(Cn1cncn1)c1ccccc1", "note": "(stereo not given)", "outcome": "inactive"}
{"molecule": "CO/C=C(/C(=O)OC)c1ccccc1Oc1cc(Oc2ccccc2C#N)ncn1", "outcome": "inactive"}
